Assay results from a collection of fitness landscapes (doi:10.1016/j.celrep.2020.107928).
Whole data set: some 81,000 sequences, median “one-hybrid fitness for binding NBS DNA” near -0.1, cut for the highest 2% near 0.36. Many of the other results were omitted from the sample, so the highest values are more common in it than they were.

B1: Caulobacter ParB omega fusion; a variant is named by its letters at X, in order, B8GW30 (parent)
chain: MESVVVGEPGMSEGRRGLGRGLSALLGEVDAAPAQAPGEQLGGSREAPIEILQRNPDQPRRTFREEDLEDLSNSIREKGVLQPILVRPSPDTAGEYQIVAGERAWRAAQRAGLKTVPIMVRELDDLAVLEIGIIENVQRADLNVLEEALSYKVLMEKFERTQENIAQTIGKSXSHVANXMRLLXLPDEVQSYLVSGELTAXHARAIAAAADPVALAKQIIEGGLSVRETEALARKAPNLSAGKSKGGRPPRVKDTDTQALESDLSSVLGLDVSIDHRGSTGTLTITYATLEQLDDLCNRLTRGI

Variants of: B1
Test: one-hybrid fitness for binding NBS DNA (the Noc-binding site; scaled: cognate 1, non-cognate 0); higher = stronger binding
Details: with NBS DNA site
In short: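 On M9-minus-histidine containing 0.1 mM IPTG and 5 mM 3-AT, E. coli USO cells with a HIS3 reporter, site 19 bp from the promoter, grew 48 hours at 37°C to select Caulobacter ParB libraries randomised at four specificity codons. Plasmids from before and after were Illumina-sequenced, with three replicate libraries pooled and variants under 10 reads left out. Fitness is the log change in variant-to-wild-type read ratio, rescaled against cognate and non-cognate.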

| Variant | one-hybrid fitness for binding NBS DNA |
| --- | --- |
| TYVA | ≤ 0.2 |
| SMNL | ≤ 0.2 |
| VKSS | ≤ 0.2 |
| NEES | ≤ 0.2 |
| WCYR | ≤ 0.2 |
| AMGT | ≤ 0.2 |
| RKCH | ≤ 0.2 |
| RKCR | 0.552 |
| RKCD | ≤ 0.2 |
| SQRN | ≤ 0.2 |
| VTPF | ≤ 0.2 |
| LTHI | ≤ 0.2 |
| PWLV | ≤ 0.2 |
| QQVY | ≤ 0.2 |
| QQVC | ≤ 0.2 |
| QQFC | ≤ 0.2 |
| QQVG | ≤ 0.2 |
| QQKG | 0.437 |
| QQFG | ≤ 0.2 |
| QQNC | 0.265 |
| QQRC | 0.455 |
| QQDY | ≤ 0.2 |
| QQKC | 0.449 |
| QQYC | ≤ 0.2 |

| Variant | one-hybrid fitness for binding NBS DNA |
| --- | --- |
| QQKY | 0.63 |
| RRWI | 0.2 |
| GLIT | ≤ 0.2 |
| LTTA | ≤ 0.2 |
| AREP | ≤ 0.2 |
| GRTD | ≤ 0.2 |
| PMHT | ≤ 0.2 |
| PPTR | ≤ 0.2 |
| KSNL | ≤ 0.2 |
| THKH | ≤ 0.2 |
| WPSG | ≤ 0.2 |
| GFYT | ≤ 0.2 |
| QQVS | 0.33 |
| QQKS | 0.714 |
| NQKS | ≤ 0.2 |
| QQYM | ≤ 0.2 |
| QQYY | ≤ 0.2 |
| QQRM | 0.459 |
| QQRY | 0.597 |
| QQFY | ≤ 0.2 |
| QQKN | 0.464 |
| QQFM | ≤ 0.2 |
| TWEG | ≤ 0.2 |
| PTGW | ≤ 0.2 |

| Variant | one-hybrid fitness for binding NBS DNA |
| --- | --- |
| RYQK | ≤ 0.2 |
| KVTF | ≤ 0.2 |
| WKWG | ≤ 0.2 |
| DWIC | ≤ 0.2 |
| LTTQ | ≤ 0.2 |
| SPPV | ≤ 0.2 |
| QQDG | ≤ 0.2 |
| QQKM | 0.476 |
| QQKK | 0.506 |
| QQYK | ≤ 0.2 |
| QQDM | ≤ 0.2 |
| QQRK | 0.499 |
| QQVM | ≤ 0.2 |
| QQRG | 0.407 |
| QQYG | ≤ 0.2 |
| QQPK | ≤ 0.2 |
| QQDK | ≤ 0.2 |
| QQAK | ≤ 0.2 |
| ASHP | ≤ 0.2 |
| HWMG | ≤ 0.2 |
| ITPE | ≤ 0.2 |
| GQNS | ≤ 0.2 |
| TPEF | ≤ 0.2 |
| IIVG | ≤ 0.2 |

| Variant | one-hybrid fitness for binding NBS DNA |
| --- | --- |
| NNMC | ≤ 0.2 |
| QQKD | 0.345 |
| QQKP | 0.336 |
| QQKH | 0.657 |
| SQHR | ≤ 0.2 |
| QRGI | 0.37 |
| IDNI | 0.591 |
| IDCI | ≤ 0.2 |
| QSGI | ≤ 0.2 |
| QPRI | ≤ 0.2 |
| QREI | ≤ 0.2 |
| QSRI | 0.338 |
| QRRI | 0.43 |
| QRYI | 0.254 |
| QCGI | ≤ 0.2 |
| QCRI | 0.407 |
| IDPI | ≤ 0.2 |
| PDRM | ≤ 0.2 |
| MWKT | ≤ 0.2 |
| DTEY | ≤ 0.2 |
| DDNC | ≤ 0.2 |
| PMEV | ≤ 0.2 |
| FFGC | ≤ 0.2 |
| MTER | ≤ 0.2 |

| Variant | one-hybrid fitness for binding NBS DNA |
| --- | --- |
| QTYI | ≤ 0.2 |
| QCNI | ≤ 0.2 |
| QTDI | ≤ 0.2 |
| QTRI | 0.478 |
| QRNI | 0.403 |
| QRDI | ≤ 0.2 |
| HLFS | ≤ 0.2 |
| RRGP | ≤ 0.2 |
| RRGN | 0.324 |
| RRGH | 0.44 |
| RRGD | ≤ 0.2 |
| RRGS | 0.55 |
| RRGM | 0.237 |
| PPPL | ≤ 0.2 |
| GQQS | ≤ 0.2 |
| RDPN | ≤ 0.2 |
| DGTL | ≤ 0.2 |
| SCPT | ≤ 0.2 |
| RTKR | 0.866 |
| RTKG | 0.223 |
| RTKM | 0.303 |
| RTVR | 0.416 |
| WTEY | ≤ 0.2 |
| YTWG | ≤ 0.2 |

| Variant | one-hybrid fitness for binding NBS DNA |
| --- | --- |
| PYNR | ≤ 0.2 |
| QSQS | 0.36 |
| QHQS | 0.394 |
| QMQP | ≤ 0.2 |
| QPQS | ≤ 0.2 |
| QMQH | ≤ 0.2 |
| QHIS | 0.258 |
| QMQS | 0.394 |
| QHQN | ≤ 0.2 |
| QCQS | 0.448 |
| CTNW | ≤ 0.2 |
| LAHD | ≤ 0.2 |
| LHIV | ≤ 0.2 |
| RFMT | ≤ 0.2 |
| RTMK | ≤ 0.2 |
| RRMY | 0.338 |
| RRMM | 0.221 |
| RPMT | ≤ 0.2 |
| RKMM | ≤ 0.2 |
| RCMT | 0.492 |
| RKMT | 0.587 |
| RTMG | ≤ 0.2 |
| RSMT | 0.305 |
| RTMT | 0.491 |

| Variant | one-hybrid fitness for binding NBS DNA |
| --- | --- |
| RRMT | 0.776 |
| PHSL | ≤ 0.2 |
| GMRS | ≤ 0.2 |
| SYNI | ≤ 0.2 |
| EIAA | ≤ 0.2 |
| WPVG | ≤ 0.2 |
| AYDR | ≤ 0.2 |
| PHAW | ≤ 0.2 |
| RMGT | 0.432 |
| RMLT | 0.347 |
| RMGK | ≤ 0.2 |
| RMQD | ≤ 0.2 |
| RMQP | ≤ 0.2 |
| RMST | 0.483 |
| RMRT | 0.633 |
| RMIT | 0.253 |
| RMSG | ≤ 0.2 |
| RMQT | 0.371 |
| RMGF | ≤ 0.2 |
| RMSK | ≤ 0.2 |
| NYTS | ≤ 0.2 |
| GQGC | ≤ 0.2 |
| AMCS | ≤ 0.2 |
| NVHT | ≤ 0.2 |

| Variant | one-hybrid fitness for binding NBS DNA |
| --- | --- |
| RMPT | ≤ 0.2 |
| RMYT | 0.417 |
| RMWT | 0.348 |
| PILE | ≤ 0.2 |
| WLPE | ≤ 0.2 |
| CTVI | ≤ 0.2 |
| RAMV | ≤ 0.2 |
| RPCS | ≤ 0.2 |
| RCCS | 0.46 |
| RKCS | 0.525 |
| RTCS | 0.467 |
| RTCP | ≤ 0.2 |
| RKCP | ≤ 0.2 |
| RSCS | 0.343 |
| RTCH | 0.234 |
| RKCN | ≤ 0.2 |
| RMCP | ≤ 0.2 |
| RMCD | ≤ 0.2 |
| RMCS | 0.383 |
| IART | ≤ 0.2 |
| NTSG | ≤ 0.2 |
| NVYS | ≤ 0.2 |
| KVTC | ≤ 0.2 |
| QPTP | ≤ 0.2 |

| Variant | one-hybrid fitness for binding NBS DNA |
| --- | --- |
| RWEY | ≤ 0.2 |
| ARSD | ≤ 0.2 |
| RCSW | ≤ 0.2 |
| RTAR | 0.548 |
| RTFR | 0.441 |
| RTFS | 0.339 |
| RTFN | ≤ 0.2 |
| RTAH | ≤ 0.2 |
| RTAN | ≤ 0.2 |
| VCRV | ≤ 0.2 |
| RISE | ≤ 0.2 |
| TSIF | ≤ 0.2 |
| HHVS | ≤ 0.2 |
| SALW | ≤ 0.2 |
| HAHM | ≤ 0.2 |
| QQMP | ≤ 0.2 |
| QQMD | ≤ 0.2 |
| QQMS | 0.368 |
| QQMK | ≤ 0.2 |
| QQMH | 0.222 |
| QQMT | 0.499 |
| QQMF | ≤ 0.2 |
| QQMN | ≤ 0.2 |
| QQMR | 0.584 |

| Variant | one-hybrid fitness for binding NBS DNA |
| --- | --- |
| TPTE | ≤ 0.2 |
| MRFN | ≤ 0.2 |
| SLPK | ≤ 0.2 |
| RCHW | ≤ 0.2 |
| TPGK | ≤ 0.2 |
| DQFT | ≤ 0.2 |
| QQAH | 0.284 |
| QQAD | ≤ 0.2 |
| QQAT | 0.482 |
| QQFT | 0.435 |
| DRLH | ≤ 0.2 |
| NPTI | ≤ 0.2 |
| WVVG | ≤ 0.2 |
| ARKE | ≤ 0.2 |
| GRRW | ≤ 0.2 |
| PTWL | ≤ 0.2 |
| PTTT | ≤ 0.2 |
| ARAA | ≤ 0.2 |
| RHGE | ≤ 0.2 |
| QELE | ≤ 0.2 |
| DGQC | ≤ 0.2 |
| KKKY | ≤ 0.2 |
| RSWM | ≤ 0.2 |
| QRNY | 0.556 |

| Variant | one-hybrid fitness for binding NBS DNA |
| --- | --- |
| QCLY | ≤ 0.2 |
| QRPY | ≤ 0.2 |
| QSCY | ≤ 0.2 |
| QSLY | ≤ 0.2 |
| QPCY | ≤ 0.2 |
| QCNY | 0.297 |
| QRDY | 0.289 |
| QREY | 0.256 |
| QRLY | 0.447 |
| QRRY | 0.718 |
| QRCY | 0.508 |
| HFFC | ≤ 0.2 |
| LYPV | ≤ 0.2 |
| TISM | ≤ 0.2 |
| AKHW | ≤ 0.2 |
| ALKD | ≤ 0.2 |
| SPCC | ≤ 0.2 |
| WADF | ≤ 0.2 |
| RNVM | ≤ 0.2 |
| SLWP | ≤ 0.2 |
| MHGS | ≤ 0.2 |
| FLKC | ≤ 0.2 |
| NLKN | ≤ 0.2 |
| QPSY | ≤ 0.2 |

| Variant | one-hybrid fitness for binding NBS DNA |
| --- | --- |
| QRWY | 0.289 |
| QPHY | ≤ 0.2 |
| QRSY | 0.477 |
| QCSY | 0.22 |
| QRGY | 0.571 |
| QRHY | 0.553 |
| QRYY | 0.433 |
| QCHY | 0.258 |
| QCGY | 0.3 |
| QPGY | ≤ 0.2 |
| QRIY | 0.271 |
| KKIT | ≤ 0.2 |
| QYVI | ≤ 0.2 |
| PAGP | ≤ 0.2 |
| AGDQ | ≤ 0.2 |
| RWTS | ≤ 0.2 |
| MTVE | ≤ 0.2 |
| MHPL | ≤ 0.2 |
| NLEL | ≤ 0.2 |
| YEAS | ≤ 0.2 |
| QSQY | ≤ 0.2 |
| QCQY | 0.265 |
| QRVY | 0.344 |
| QRKY | 0.699 |

| Variant | one-hybrid fitness for binding NBS DNA |
| --- | --- |
| QRQY | 0.521 |
| NRKY | ≤ 0.2 |
| GKDL | ≤ 0.2 |
| ARSS | ≤ 0.2 |
| LLLY | ≤ 0.2 |
| CRVR | ≤ 0.2 |
| CRRR | 0.373 |
| CRDR | ≤ 0.2 |
| CRYR | ≤ 0.2 |
| CCKR | ≤ 0.2 |
| CRKR | 0.417 |
| SYHR | ≤ 0.2 |
| CIIR | ≤ 0.2 |
| QLHC | ≤ 0.2 |
| DTYG | ≤ 0.2 |
| LLQA | ≤ 0.2 |
| YPAF | ≤ 0.2 |
| QLRS | 0.586 |
| QLRH | 0.452 |
| QLRN | 0.319 |
| QLRP | ≤ 0.2 |
| QLYS | 0.252 |
| QLYH | ≤ 0.2 |
